Data: PubChem BioAssay (NCATS)
Results filed as inconclusive are left out. Active and inactive are the calls of the source. Calls follow the shape of the dose curve; as a rule, active = well fitted curve in the direction sought with a large enough effect; inconclusive = small, poorly fitted or top-dose-only effect, or another doubt; inactive = no such curve, though single readings can be large; an effect the other way counts as inactive or inconclusive.

Experiments:
[1] = G06 Cancer Cell Toxicity qHTS against the NCATS CANVASS Library (AID 1347368); also: series mostly up to about 46 µM; nearly all actives have a fitted effect of over 60% in size
Source text: (§1) Natural products and their derivatives continue to be wellsprings of nascent therapeutic potential. However, many laboratories have limited resources for biological evaluation, leaving their previously isolated or synthesized compounds largely or completely untested. To address this issue, the Canvass library of natural products was assembled (https://tripod.nih.gov/canvass), in collaboration with academic and industry researchers, for quantitative high-throughput screening (qHTS) across a diverse set of cell-based and biochemical assays. […] The library was formatted into 1536-well plates and evaluated in 50 qHTS (in an 11-pnt concentration series) bioassays with broad scope of disease-relevant mechanisms. The resulting data set from 50 different assays was then systematically analyzed to identify overall trends and specific natural products with interesting biological activities. […] This assay uses ATP (luminescence) content to measure the cytotoxiciy of compounds on G06 dog glioma cancer cell line. […]
Cancer Cell Toxicity qHTS protocol: for cell lines G06, J3T, and SDT. […] Luminescence signal was acquired via the ViewLux plate reader (PerkinElmer) using a clear emission filter, 2 sec exposure, and 1x binning settings.

[2] = MCF7 Cancer Cell Toxicity qHTS against the NCATS CANVASS Library (AID 1347369); also: series mostly up to about 46 µM
Source text: as §1, with “assays. The pure (>85% purity by liquid chromatography/mass spectrometry [LC/MS]) Canvass library of 346 natural products were submitted by 45 academic laboratories and companies around the world.” for “assays.”, “MCF7 human breast” for “G06 dog glioma”
Cancer Cell Toxicity qHTS protocol: MCF7 cell line 1. […] Luminescence signal was acquired via the ViewLux plate reader (PerkinElmer) using a clear emission filter, 2 sec exposure, and 1x binning settings.

[3] = qHTS for ATAD5 Antagonist screened against the NCATS CANVASS Library (AID 1347370);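 also: HEK293T cells carrying an ATAD5 luciferase reporter co-treated with 10 µM 5-fluorouridine; series mostly up to about 46 µM; nearly all actives have a fitted effect of over 65% in size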
In short: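 Compounds (11-point) co-dosed with 10 µM 5-FUrd for 16 h at 37 °C onto HEK293T-ATAD5 luciferase reporter cells. Viability measured by CellTiter-Fluor fluorescence, then ATAD5 reporter signal by luminescence.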

[4] = J3T Cancer Cell Toxicity qHTS against the NCATS CANVASS Library (AID 1347371);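 also: J3T is a canine glioma cancer cell line seeded at 500 cells per well; series mostly up to about 46 µM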
In short: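 Cytotoxicity read as CellTiterGlo ATP luminescence after 72 h incubation (37C, 5% CO2) of J3T canine glioma cells (500/well) with an 11-point compound series.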

[5] = target: Nuclear receptor subfamily 1 group I member 3 (Homo sapiens) (UniProt Q14994); assay: qHTS for Constitutive Androstane Receptor (CAR) Antagonist screened against the NCATS CANVASS Library (AID 1347372);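 also: cells stimulated with 50 nM CITCO agonist so inhibition reflects antagonism; series mostly up to about 46 µM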
Sequence of Nuclear receptor subfamily 1 group I member 3 (Homo sapiens) (Q14994 whole entry, looked up): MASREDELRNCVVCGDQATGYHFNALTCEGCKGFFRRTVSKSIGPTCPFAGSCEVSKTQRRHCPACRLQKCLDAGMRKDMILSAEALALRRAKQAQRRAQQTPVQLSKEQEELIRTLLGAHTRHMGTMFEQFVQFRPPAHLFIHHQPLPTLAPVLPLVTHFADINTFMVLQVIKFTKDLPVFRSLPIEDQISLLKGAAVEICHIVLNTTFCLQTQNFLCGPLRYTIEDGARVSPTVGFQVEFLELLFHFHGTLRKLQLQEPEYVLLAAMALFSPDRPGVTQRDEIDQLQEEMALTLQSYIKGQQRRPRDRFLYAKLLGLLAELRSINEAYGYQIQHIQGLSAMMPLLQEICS
In short: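 Antagonist mode: compound added alongside 50 nM CITCO to HepG2-hCAR-CYP2B6 reporter cells, 24hr at 37C. Viability by CellTiter-Fluor fluorescence, then CAR-driven luciferase by ONE-Glo luminescence.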

[6] = target: Nuclear receptor subfamily 1 group I member 3 (Homo sapiens) (UniProt Q14994); assay: qHTS for Constitutive Androstane Receptor (CAR) Agonist screened against the NCATS CANVASS Library (AID 1347373);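 also: every well also contained 1.5 µM PK11195 alongside the test compound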
In short: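 Agonist mode with 1.5uM PK11195 present: compounds for 24hr on HepG2-hCAR-CYP2B6 cells. CellTiter-Fluor fluorescence (ex 405, em 540 nm) gives viability; ONE-Glo luminescence reports CAR activation.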

[7] = qHTS for Hypoxia signaling pathway (HIF-1) antagonists against the NCATS CANVASS Library (AID 1347374);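 also: HRE-bla ME-180 cells stimulated with cobalt chloride to stabilize HIF-1alpha; series mostly up to about 38 µM; nearly all actives have a fitted effect of over 60% in size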
In short: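 Antagonism scored as loss of CoCl2-driven (60 uM stock added) HRE beta-lactamase signal, read by CCF4 FRET at 460/530 nm. Compounds were tested in an 11-point series on ME-180 reporter cells for 17 hrs at 37C, with parallel CellTiter-Glo cytotoxicity.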

[8] = qHTS for Hypoxia signaling pathway (HIF-1) agonists against the NCATS CANVASS Library (AID 1347375)
In short: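 Beta-lactamase reporter under HRE control in ME-180 cells; compounds (11-point qHTS series) added after 5 hrs plating, then 17 hrs at 37C. FRET substrate read after 2 hr; same-well CellTiter-Glo luminescence gave viability and normalization.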

[9] = 10-beta competent E. coli microbial cell viability qHTS against the NCATS CANVASS Library (AID 1347376); also: series mostly up to about 46 µM
In short: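 Read-out: BacTiter-Glo ATP luminescence, taken 20 min after reagent addition. Beforehand, 10-beta competent E. coli at 0.2 OD had been incubated overnight at 37C with compounds at 11 concentrations.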

[10] = DH5-alpha competent E. coli microbial cell viability qHTS against the NCATS CANVASS Library (AID 1347377); settings: outcome: dose series up to 46.1 µM
In short: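 Bacterial viability as ATP-dependent luminescence (BacTiter-Glo), read after overnight 37 °C exposure of DH5-alpha competent E. coli to compounds in 11-point titration.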

Measured: outcome

NCCc1c[nH]c2ccccc12
inactive: [1] | [2] | [3] | [4] | [5] | [6] | [7] | [8] | [9] | [10]

NCCc1c[nH]c2ccc(O)cc12
inactive: [1] | [2] | [3] | [4] | [5] | [6] | [7] | [8] | [9] | [10]
